This passage reports Potency, outcome and max activation results from PubChem BioAssay (Tox21).

The structures appear in SMILES notation. Unmarked numbers belong to inactive results. Results filed as inconclusive are left out. Activity calls are given as the source filed them. The call rests on the fitted dose curve; in most records, active means well fitted curve in the direction sought with a large enough effect in the repeat runs; inconclusive means weak or mixed curves; inactive means no such curve, though single readings can be large; an effect the other way counts as inactive or inconclusive.

Test [1] can be described thus: Human pregnane X receptor (PXR) small molecule agonists, qHTS cell viability counter screen (AID 1346977). Further: nearly all actives have a fitted effect of over 50% in size. Put shortly:
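Fluorescence read-out (CellTiter-Fluor) of viability in PXR-Luc HepG2 cells, multiplexed with the luciferase agonist read. Compounds in DMSO added after 5hr plating; 24hr total exposure at 37C, 5% CO2.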
For orientation: In qHTS, concentration-response curves come from the screen itself.

Test [2] can be described thus: Caspase-3/7 induction in HepG2 cells by small molecules, qHTS assay (AID 1346978). Further: nearly all actives have a fitted effect of over 15% in size. The method, boiled down: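 Wild-type HepG2 cells, 2,000/well, settled 5 hr at 37 C and 5% CO2, then compound-treated for 17 hr; caspase-3/7 activity read by luminescent Caspase-Glo 3/7 after 30 min at room temperature.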
The nature of test [3]: Caspase-3/7 induction in CHO-K1 cells by small molecules, qHTS cell viability counter screen (AID 1346979). Further: nearly all actives have a fitted effect of over 35% in size. Further: potency means the concentration at half of the fitted maximal effect. The method, boiled down:
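CHO-K1 wt, 1,500 cells/well; 5hr pre-incubation 37C/5% CO2; compound pin transfer (DMSO); 16hr exposure; CellTiter-Fluor added, 1hr, fluorescence read.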

A short description of test [4]: Caspase-3/7 induction in CHO-K1 cells by small molecules, qHTS assay (AID 1346980). Further: nearly all actives have a fitted effect of over 15% in size. Put shortly: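 Wild-type CHO-K1 cells exposed to compounds for 17hr at 37 C, 5% CO2. Caspase-3/7 activity then measured by Caspase-Glo 3/7 luminescence after 30min at room temperature.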
The nature of test [5]: Caspase-3/7 induction in HepG2 cells by small molecules, qHTS cell viability counter screen (AID 1346981). Further: series mostly up to about 92 µM; nearly all actives have a fitted effect of over 30% in size. Put shortly: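 CellTiter-Fluor fluorescence measured viability in the same wells used for Caspase-Glo 3/7. HepG2 (wild type) at 2,000 cells/well were pre-incubated 5 hr, dosed, and given reagent at 16 hr, with 1 hr further at 37C.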
Test [6] has as its target Nuclear receptor subfamily 1 group I member 2 (Homo sapiens) (UniProt O75469). Nature of the test: Human pregnane X receptor (PXR) small molecule agonists, qHTS assay (AID 1346982). Further: nearly all actives have a fitted effect of over 35% in size. Further: potency means the concentration at half of the fitted maximal effect. Put shortly:
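Agonist mode: luminescence from ONE-Glo after 24 h compound exposure at 37C in HepG2 cells carrying hPXR-responsive CYP3A4 luciferase, plated in charcoal-stripped serum medium 5 h beforehand.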

The target in test [7] is Nuclear receptor subfamily 1 group I member 2 (Rattus norvegicus) (UniProt Q9R1A7). Nature of the test: Rat pregnane X receptor (rPXR) activation by small molecules, qHTS assay (AID 1346983). Further: nearly all actives have a fitted effect of over 20% in size. The settings on record: rPXR luciferase reporter cells, One-Glo luminescence, 24 h; max activation: hits give high values. Put shortly:
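Cell-based rPXR activation assay: rPXR cells, 2,000 per well, rested 5hr at 37 C, then exposed to compounds in DMSO for 24 hr at 37 C. Luciferase activity read by One-Glo luminescence after 30 min at room temperature.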

The target of test [8] is Nuclear receptor subfamily 1 group I member 2 (Homo sapiens) (UniProt O75469). Nature of the test: CYP3A4 induction through human pregnane X receptor (PXR) by small molecules, qHTS assay (AID 1346984). Further: nearly all actives have a fitted effect of over 40% in size. Further: potency means the concentration at half of the fitted maximal effect. The method, boiled down:
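Read-out is luminescence after One-Glo addition, following a 3 hr, 37C incubation with Luciferin-IPA CYP3A4 substrate (3uM final). Before that, compounds were on DPX-2 cells (HepG2 co-transfected with PXR element plus CYP3A4-promoter luciferase) for 24 hr at 37C.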

Test [9] shares this target. Nature of the test: Human pregnane X receptor (PXR) activation by small molecules, qHTS assay (AID 1346985). Further: nearly all actives have a fitted effect of over 40% in size. Further: potency means the concentration at half of the fitted maximal effect. Put shortly:
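DPX-2 cells (HepG2 co-transfected with a PXR response element and a CYP3A4-promoter luciferase construct) were seeded at 2,000 per well, rested 5 hr at 37C, then exposed to DMSO-dissolved compounds for 24 hr. Activation was read as luciferase luminescence.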

The target of test [10] is Cytochrome P450 2D6 (Homo sapiens) (UniProt P10635). Nature of the test: Cytochrome P450 Family 2 Subfamily D Member 6 (CYP2D6) small molecule antagonists: luciferase reporter qHTS assay (AID 1671196). Further: nearly all actives have a fitted effect of over 50% in size. Further: potency means the concentration at half of the fitted maximal effect. Put shortly: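 CYP2D6 activity was followed as luminescence from its luciferin product after a 1 h NADPH-driven reaction at room temperature. Enzyme-substrate mix and compound were pre-incubated for 10 min, and the signal was read 20 min after adding detection reagent.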
Sequence of Cytochrome P450 2D6 (Homo sapiens) (P10635 whole entry, looked up): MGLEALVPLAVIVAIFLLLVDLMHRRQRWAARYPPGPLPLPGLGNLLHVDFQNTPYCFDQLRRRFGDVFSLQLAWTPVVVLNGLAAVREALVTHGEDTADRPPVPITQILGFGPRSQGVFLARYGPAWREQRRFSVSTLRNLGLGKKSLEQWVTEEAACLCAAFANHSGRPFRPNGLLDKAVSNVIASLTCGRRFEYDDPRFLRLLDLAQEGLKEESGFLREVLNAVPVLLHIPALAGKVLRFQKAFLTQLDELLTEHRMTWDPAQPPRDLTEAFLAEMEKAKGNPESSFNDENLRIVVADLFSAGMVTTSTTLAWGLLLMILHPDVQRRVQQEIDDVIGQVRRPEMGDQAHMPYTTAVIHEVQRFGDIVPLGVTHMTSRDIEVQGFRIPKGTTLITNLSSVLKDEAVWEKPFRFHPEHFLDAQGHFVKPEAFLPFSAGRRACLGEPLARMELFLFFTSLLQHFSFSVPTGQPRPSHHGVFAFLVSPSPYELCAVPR
On the technique in general: A reporter such as luciferase makes a cellular process visible.
On the % scale 0 is the no-effect control and ±100 the full control effect.

Sequence of Nuclear receptor subfamily 1 group I member 2 (Homo sapiens) (O75469 whole entry, looked up): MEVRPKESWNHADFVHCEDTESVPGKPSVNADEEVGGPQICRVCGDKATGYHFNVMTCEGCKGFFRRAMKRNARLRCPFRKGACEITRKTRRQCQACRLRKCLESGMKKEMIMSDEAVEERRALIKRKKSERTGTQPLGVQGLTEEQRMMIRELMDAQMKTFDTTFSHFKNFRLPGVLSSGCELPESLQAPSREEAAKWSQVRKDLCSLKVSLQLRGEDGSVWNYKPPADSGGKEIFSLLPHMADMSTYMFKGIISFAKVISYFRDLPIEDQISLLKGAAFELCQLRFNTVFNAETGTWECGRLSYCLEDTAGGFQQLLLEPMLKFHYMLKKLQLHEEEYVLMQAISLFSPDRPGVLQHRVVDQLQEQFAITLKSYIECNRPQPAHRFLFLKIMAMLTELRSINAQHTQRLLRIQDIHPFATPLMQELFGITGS
Sequence of Nuclear receptor subfamily 1 group I member 2 (Rattus norvegicus) (Q9R1A7 whole entry, looked up): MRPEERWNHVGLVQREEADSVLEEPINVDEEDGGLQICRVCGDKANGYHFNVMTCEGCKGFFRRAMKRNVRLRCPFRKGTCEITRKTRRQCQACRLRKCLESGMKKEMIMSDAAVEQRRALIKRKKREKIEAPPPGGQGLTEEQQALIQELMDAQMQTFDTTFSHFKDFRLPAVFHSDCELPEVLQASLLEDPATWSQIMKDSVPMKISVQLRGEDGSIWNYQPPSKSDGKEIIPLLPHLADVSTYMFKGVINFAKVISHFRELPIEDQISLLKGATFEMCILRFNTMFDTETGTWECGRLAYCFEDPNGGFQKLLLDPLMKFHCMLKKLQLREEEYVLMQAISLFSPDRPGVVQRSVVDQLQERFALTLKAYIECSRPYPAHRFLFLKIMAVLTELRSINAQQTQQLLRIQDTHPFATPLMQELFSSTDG

For the compound `CC(C)NCC(O)COc1ccc(CCOCC2CC2)cc1` (stereo unspecified), the Potency result in test [1], in test [2], in test [3] and in test [5] was “inactive” in each case. The result in test [4] was inactive.

On to `Oc1ccccc1C=NCc1ccccc1`, for which the Potency entry in [1], in test [2], in test [3], in [5] and in test [6] was “inactive” throughout. In test [4], the compound was classed as inactive. In test [7], the max activation is -0.218%. Also, the Potency in test [8] is 14.1 µM (active).

Regarding `CCc1cc(Cl)c(OC)c(C(=O)NC[C@@H]2CCCN2CC)c1O`, the Potency result in test [1], in test [2], in [3] and in test [5] was “inactive” throughout. Besides, in [4], the outcome was inactive. Further, the Potency in [6] is 7.5 µM (active); in test [8] it was 15.8 µM (active); in test [9], 25.1 µM (active); in test [10], 0.617 µM (active). Moreover, the max activation in test [7] was -0.901%.

Consider `O=C1C=CC(=O)O1`, for which the Potency result in [1], in test [2], in test [3], in test [5] and in test [6] was “inactive” throughout. Further, in test [4], the call was inactive.

In the case of `NCCCN1CCN(CCCN)CC1`, the Potency entry in test [1], in test [2], in test [3] and in test [5] was “inactive” throughout. The compound was classed as inactive in [4].

For `CCCCNc1cc(C(=O)O)cc(S(N)(=O)=O)c1Oc1ccccc1`, the Potency result in [1], in test [2], in test [3] and in [5] was “inactive” in each case. For the same compound, the compound was called inactive in test [4].

In the case of `CC1(C)S[C@@H]2[C@H](NC(=O)C(C(=O)O)c3ccccc3)C(=O)N2[C@H]1C(=O)O` (stereo partly specified), the Potency entry in [1], in test [2], in [3], in [5], in test [6] and in test [8] was “inactive” each time. Also, the Potency entry in test [9] and in test [10] was “inactive” in each case. In [4], the call was inactive. Further, in [7], the max activation was 0.938%.

Take `CCCCc1ccc2nc(NC(=O)OC)[nH]c2c1`: the Potency result in test [1], in test [2], in test [5] and in test [10] was “inactive” each time. For the same compound, the results for the Potency in [3], in test [6] and in test [9] were 1.19 µM (active), 2.98 µM (active) and 4.47 µM (active), respectively. Further, the call in test [4] was inactive.

In the case of `NCCC(O)(P(=O)(O)O)P(=O)(O)O`, the Potency result in test [1], in test [2], in [3], in test [5], in [6] and in test [8] was “inactive” each time. For the same compound, the Potency entry in test [9] and in test [10] was “inactive” in each case. The call in [4] was inactive. In [7], the max activation is -0.383%.

Regarding `Cc1c[nH]c(=S)[nH]c1=O`, the Potency entry in test [1], in [2], in [3], in test [5] and in test [6] was “inactive” throughout. For the same compound, the outcome in [4] was inactive.

For `C=CC(C)(O)CC/C=C(\C)CCC=C(C)C` (stereo unspecified), the Potency entry in test [1], in [2], in test [3], in [5], in test [6] and in [8] was “inactive” each time. Further, the Potency result in test [9] was “inactive”. Further, the result in test [4] was inactive. Further, the max activation in test [7] is 3.74%.

In the case of `CCOC(=O)c1ccccc1O`, the Potency entry in test [1], in [2], in test [3], in test [5], in test [6] and in test [8] was “inactive” each time. In addition, the Potency entry in test [9] and in test [10] was “inactive” each time. Also, the call in [4] was inactive. For the same compound, the max activation in test [7] is -7.66%.

Consider `CCCNC(C)C(=O)Nc1c(C)csc1C(=O)OC` (stereo unspecified), for which the Potency entry in [1], in test [2], in test [3], in test [5], in test [6] and in [8] was “inactive” throughout. In addition, the Potency entry in [9] and in [10] was “inactive” in each case. The result in [4] was inactive. In addition, the max activation in test [7] was -1.55%.

As to `Cc1cc(S(=O)(=O)O)c(N)cc1Cl`, the Potency entry in [1], in test [2], in test [3] and in test [5] was “inactive” each time. Also, in test [4], the call was inactive.

Consider `C=CCc1cc(OC)c(O)c(C(=O)NCCO)c1`, for which the Potency entry in test [1], in [2], in test [3], in test [5], in test [6] and in test [8] was “inactive” each time. The Potency result in test [9] is “inactive”. Besides, the outcome in test [4] was inactive. Also, the max activation in [7] was -0.885%.

Consider `CC1(O)CSC(C)(O)CS1` (stereo unspecified), for which the Potency result in test [1], in test [2], in test [3], in test [5], in test [6] and in [10] was “inactive” in each case. The result in [4] was inactive.

On to `Oc1ccccc1F`, for which the Potency entry in [1], in [2], in test [3], in test [5], in [6] and in test [10] was “inactive” in each case. Also, the compound was called inactive in [4].

In the case of `CCOC(=O)C(Br)c1ccccc1` (stereo unspecified), the Potency entry in test [1], in test [2], in [3], in test [5], in [6] and in [10] was “inactive” in each case. In test [4], the result was inactive.

`Cn1cnc2c(F)c(Nc3ccc(Br)cc3Cl)c(C(=O)NOCCO)cc21`: the Potency result in [1], in [2], in test [3], in [5], in test [6] and in test [10] was “inactive” in each case. In addition, the compound was called inactive in [4].

In the case of `COC(C)CCO` (stereo unspecified), the Potency entry in test [1], in [2], in test [3], in test [5], in test [6] and in test [10] was “inactive” throughout. The call in test [4] was inactive.

`CN(C)Cc1ccccc1`: the Potency entry in test [1], in [2], in [3], in test [5] and in [6] was “inactive” each time. For the same compound, the compound was called inactive in test [4]. In test [10], the Potency is 18 µM (active).

With `CCCCCCn1c(=O)c2c(ncn2C)n(C)c1=O`, the Potency result in test [1], in test [2], in [3], in [5], in test [6] and in test [10] was “inactive” in each case. Further, the call in test [4] was inactive.

Turning to `O=Cc1ccc(F)c(Br)c1`, the Potency result in test [1], in [2], in [3], in test [5], in test [6] and in test [10] was “inactive” throughout. Besides, in test [4], the outcome was inactive.

In the case of `CN(CC1(C)CCCO1)S(=O)(=O)c1ccc(Cl)c(S(N)(=O)=O)c1` (stereo unspecified), the Potency entry in [1], in test [2], in test [3], in test [5] and in test [10] was “inactive” each time. The compound was classed as inactive in test [4]. For the same compound, the Potency in [6] is 10.6 µM (active).

With `CCC/C=C/CO`, the Potency result in test [1], in test [2], in [3], in test [5], in test [6] and in test [10] was “inactive” each time. The outcome in test [4] was inactive.
